Calls of active or inactive are those of the source.
Legend:
[1] = A549 cell viability effects, profiling panel, calcein-AM fluorescence, 48 h, basal (AID 1162); conditions: higher = more signal
[2] = adipocyte viability effects, profiling panel, cell-based, 3T3-L1 adipocytes, calcein-AM fluorescence, 48 h, basal (AID 1163); conditions: 3T3-L1 adipocytes viability, higher = more signal
[3] = HepG2 cell viability effects, profiling panel, calcein-AM fluorescence, 48 h, basal (AID 1164); conditions: higher = more signal
[4] = MM1S cell viability effects, profiling panel, calcein-AM fluorescence, 48 h, basal (AID 1165); conditions: higher = more signal;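 note: viability of MM1S multiple myeloma cells under basal unstimulated conditions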
[5] = basal RPMI8226 viability, no added stimulus, profiling panel, cell-based, calcein-AM fluorescence, 48 h, PK04 Diversity Set (AID 1166); conditions: RPMI8226 myeloma viability, higher = more signal;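 note: cells grown under basal conditions without added stimulus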
[6] = basal HepG2 mitochondrial membrane potential changes, profiling panel, cell-based, JC-1 fluorescence, 24 h, 100 nL compound (AID 1167); conditions: higher = more signal
[7] = basal 3T3-L1 adipocyte mitochondrial potential changes, profiling panel, cell-based, JC-1 fluorescence, 3T3-L1 adipocytes, 24 h, 100 nL compound (AID 1168); conditions: JC-1 mitochondrial fluorescence, higher = more signal, called active from +8 up or from −8 down
[8] = basal RPMI8226 mitochondrial membrane potential changes, profiling panel, cell-based, JC-1 fluorescence, 24 h, 100 nL compound (AID 1169); conditions: RPMI8226 myeloma, JC-1 mitochondrial potential fluorescence, higher = more signal
[9] = basal MM1S mitochondrial membrane potential changes, profiling panel, cell-based, JC-1 fluorescence, 24 h, 100 nL compound (AID 1170); conditions: higher = more signal
[10] = A549 lung cancer cell viability effects, profiling panel, resazurin fluorescence, 24 h, PK04 Diversity Set (AID 1171); conditions: higher = more signal, called active from +8 up or from −8 down
Note: test concentration not given here.

Row | Compound | z-score [1] | z-score [2] | z-score [3] | z-score [4] | z-score [5] | z-score [6] | z-score [7] | z-score [8] | z-score [9] | z-score [10]
1 | CC(C)[C@H](NC(=O)OC(C)(C)C)[C@@H](O)CC(=O)C(C)(C)C | -0.0305 | -1.02 | 0.483 | 0.514 | -0.0779 | 0.136 | -0.148 (inactive) | -0.988 | -1.13 | -0.242 (inactive)
2 | COc1ccc(OC[C@@H](CO)OC)cc1 | 0.677 | 0.363 | 0.647 | 0.124 | -0.342 | -0.15 | -0.321 (inactive) | 0.104 | 0.674 | -0.551 (inactive)
3 | CO[C@@H](C1CCCCC1)[C@@H](C)[C@H](OCc1cccc(Br)c1)[C@@H](C)CO | -2.34 | -0.348 | -2.22 | -3.02 | -4.04 | -4.59 | 0.408 (inactive) | -1.11 | -0.184 | -1.21 (inactive)
4 | CC=CC1=C(CO)[C@H](O)[C@H]2O[C@H]2[C@@H]1O | -0.37 | 0.309 | 0.366 | -0.948 | -0.671 | -0.206 | 0.00909 (inactive) | -0.225 | -0.244 | -0.337 (inactive)
5 | CCOC(=O)CCN1C(=O)[C@H]2[C@H]3[C@H](O)[C@H](O)CC(=NNC(=O)OCC)[C@H]3CC[C@H]2C1=O | -1.19 | 0.895 | -0.418 | -2.14 | -3.78 | -0.357 | -1.19 (inactive) | -0.541 | 0.0724 | -0.698 (inactive)
6 | CC(CCC(=O)OC[C@H]1O[C@H](C#Cc2ccccc2)C=C[C@@H]1Oc1ccc(C)cc1)=NOC(C)CN1CCCCc2nc(C)c(C)cc21 (stereo not given in full) | 0.393 | -0.239 | 0.0574 | -2.15 | -1.73 | 1.34 | -2.02 (inactive) | -0.325 | -0.737 | 0.599 (inactive)
7 | O=C1[C@H]2[C@H]3[C@H](O)[C@H](O)CC(=NO[C@@H]4O[C@H](CO)[C@@H](O)[C@H](O)[C@H]4O)[C@@H]3CC[C@H]2C(=O)N1c1cccc(Oc2ccccc2)c1 | 0.161 | -0.45 | -0.593 | 0.365 | -0.815 | -0.655 | -0.349 (inactive) | -0.277 | -0.229 | 0.39 (inactive)
8 | O=C1C[C@H](c2ccccc2)[C@H](c2ccc(Br)cc2)O1 | 1.43 | 0.172 | -0.0656 | 0.342 | 1.08 | 1.19 | 0.268 (inactive) | 0.563 | 0.891 | -0.317 (inactive)
9 | CON=C(C)CCN1CCCCc2nc(C)c(C)cc21 | 1.03 | -0.269 | 0.564 | -0.254 | 0.371 | -0.955 | -1.41 (inactive) | -0.174 | 0.289 | -0.0601 (inactive)
10 | COC(=O)[C@H](C)NC(=O)CC=C[C@@H](C)[C@@H]1C=C[C@H](O)[C@@H](CO)O1 | -0.244 | -0.586 | 0.583 | 0.203 | -0.859 | -0.627 | -1.04 (inactive) | 0.685 | -0.463 | -0.521 (inactive)
11 | COC(=O)[C@H](C)NC(=O)CCC1CC(OC(=O)NCc2cccc3ccccc23)CC2(CCCC(COC(=O)NCCOc3ccccc3)O2)O1 (stereo not given in full) | -0.13 | 0.151 | -1.24 | -3.37 | -3.01 | -0.234 | -0.198 (inactive) | -0.458 | -0.463 | 1.33 (inactive)
12 | COC(=O)CC=C[C@@H](C)[C@@H](C=NOC[C@@H](O)COCc1ccco1)OC | 1.3 | -0.921 | 0.436 | 0.195 | 0.598 | -0.327 | 0.499 (inactive) | 0.501 | -0.281 | -0.329 (inactive)
13 | C=CC[C@@H]1C=C[C@H](ON=C2C[C@@H](O)[C@@H](O)[C@@H]3[C@@H]4C(=O)N(CC)C(=O)[C@@H]4CC[C@@H]23)[C@@H](CO)O1 | -0.98 | 1 | 0.281 | -1.44 | -1.23 | -0.495 | 0.265 (inactive) | 0.216 | -0.354 | -0.28 (inactive)
14 | COC(=O)C(C(=O)OC)C1CCCC(=O)C1 (stereo not given) | 0.219 | 0.585 | -0.526 | -0.68 | -1.34 | -0.108 | -0.078 (inactive) | 0.753 | 1.15 | -1.14 (inactive)
15 | CCc1cc2c(nc1CC)CCN(CCC(C)=NO[C@@H]1O[C@H](COC(C)=O)[C@@H](OC(C)=O)[C@H](OC(C)=O)[C@H]1OC(C)=O)C2 | -0.984 | 0.776 | -0.536 | -2.58 | -1.14 | 1.7 | -0.325 (inactive) | -0.0793 | 0.0201 | -0.223 (inactive)
16 | CCOC(=O)[C@H](CC(C)C)NC(=O)CCC1CC(OC(=O)NCc2ccc3c(c2)OCO3)CC2(CCCC(COC(=O)NCCOc3ccccc3)O2)O1 (stereo not given in full) | -0.253 | -0.36 | -1.78 | -2.19 | -1.43 | -1.66 | 0.278 (inactive) | -0.879 | -0.0386 | 0.494 (inactive)

Row | Compound | z-score [1] | z-score [2] | z-score [3] | z-score [4] | z-score [5] | z-score [6] | z-score [7] | z-score [8] | z-score [9] | z-score [10]
17 | CC(C)CN1CCc2nc(-c3ccccc3)c3c(c2C1)CO[C@@H](C)C3 | 1.2 | -0.274 | 0.0114 | 0.639 | -0.409 | 0.462 | 0.0658 (inactive) | -0.0878 | 0.708 | -0.139 (inactive)
18 | CON(C)C(=O)c1nnc2c(n1)[nH]c1ccccc12 | -0.681 | 0.764 | 0.429 | -0.342 | -0.0375 | -0.88 | 0.471 (inactive) | -0.886 | 0.0753 | 0.447 (inactive)
19 | CCOC(=O)[C@H](Cc1ccccc1)NC(=O)CCC1CC(OC(=O)NCc2cccc3ccccc23)CC2(CCCC(COC(=O)NCc3ccc4c(c3)OCO4)O2)O1 (stereo not given in full) | 0.664 | -0.171 | 0.78 | 0.505 | -1.48 | 0.561 | 0.953 (inactive) | -0.675 | -0.239 | -0.269 (inactive)
20 | O=C1[C@H]2[C@H]3[C@H](O)[C@H](O)CC(=NOC[C@@H](O)COCc4ccco4)[C@@H]3CC[C@H]2C(=O)N1Cc1ccccc1 | -0.355 | -0.886 | -0.297 | 0.727 | 0.693 | -0.083 | -0.278 (inactive) | -0.271 | -0.782 | 1.06 (inactive)
21 | CC(CCN1CCCCc2nc(C)c(C)cc21)=NO[C@@H](C)c1cc(-c2c(C)cc(C)cc2C)no1 | 1.08 | 0.531 | 0.148 | -2.9 | -3.77 | 4 | 0.159 (inactive) | -0.831 | -1.74 | 2.06 (inactive)
22 | CC(C)=NOC[C@@H](O)[C@H]1O[C@@H]2OC(C)(C)O[C@@H]2[C@H]1O | 0.112 | -1.53 | 0.139 | -0.112 | -0.0588 | -0.00334 | -1.09 (inactive) | -1.01 | 0.661 | -0.871 (inactive)
23 | C=CC[C@@H]1C=C[C@H](ON=C(C)CCN2CCCCc3nc(C)c(C)cc32)[C@@H](CO)O1 | 0.275 | -0.7 | -0.389 | 0.475 | -0.332 | -0.874 | -1.84 (inactive) | -0.174 | -0.514 | -0.421 (inactive)
24 | CCN1C(C)=C(C(=O)OC)[C@@H](c2ccccc2)N2C(=O)[C@](O)(C(=O)OC)CC(C(C)=O)=C12 | 0.836 | -0.697 | 0.634 | 0.339 | 0.791 | 0.93 | 0.935 (inactive) | 0.138 | 0.146 | -0.256 (inactive)
25 | CC(CCN1CCCCc2nc(C)c(C)cc21)=NOC[C@@H](O)[C@H]1O[C@@H]2OC(C)(C)O[C@@H]2[C@H]1O | -0.638 | -0.566 | -1.33 | -0.22 | -0.177 | -0.536 | -1.31 (inactive) | -0.0542 | -0.477 | 0.0214 (inactive)
26 | CC(C)[C@@H](OCc1ccccc1)[C@H](C)C=NOC[C@@H](O)[C@H]1O[C@@H]2OC(C)(C)O[C@@H]2[C@H]1O | -0.205 | -0.132 | -0.292 | 0.592 | 0.322 | -0.719 | -1.58 (inactive) | 0.13 | 0.461 | -0.665 (inactive)
27 | C[C@@H]1CC[C@H]2C(=O)OC(Cc3ccccc3)CN2[C@H]1c1ccc(Br)cc1 (stereo not given in full) | 1.47 | -1.25 | 0.556 | 0.637 | -0.66 | 1.34 | -1.43 (inactive) | 0.558 | -0.332 | 0.472 (inactive)
28 | CCN1C(=O)[C@H]2[C@H]3[C@H](O)[C@H](O)CC(=NNC(=O)OCc4ccccc4)[C@@H]3CC[C@H]2C1=O | -0.0627 | 0.0682 | -0.131 | -0.0309 | 0.718 | -0.653 | -1.19 (inactive) | -0.118 | -0.458 | -0.32 (inactive)
29 | CCOC(=O)CCN1C(=O)[C@H]2[C@@H]3C(=CC[C@H]2C1=O)C(=O)[C@H]1O[C@H]1[C@H]3O | 0.762 | 0.453 | -0.564 | -3.19 | -3.72 | -1.23 | 0.501 (inactive) | -1.1 | -2.74 | -0.899 (inactive)
30 | CCN1C(=O)[C@H]2[C@H]3[C@H](O)[C@H](O)CC(=NO[C@H](C)c4cn([C@@H]5COC[C@H]5O)nn4)[C@@H]3CC[C@H]2C1=O | 0.165 | -0.736 | -0.127 | -0.0272 | 0.215 | -0.407 | -1.37 (inactive) | 0.125 | -0.11 | -0.232 (inactive)
31 | COc1cccc([C@H]2Oc3ccc(OC)cc3C(=NOCC[C@@H]3C=C[C@H](OC(C)=O)[C@@H](COC(C)=O)O3)[C@@H]2O)c1 | -0.34 | -0.542 | -0.744 | 0.445 | -1.19 | -1.28 | -1.16 (inactive) | -0.209 | -1.04 | -0.945 (inactive)
32 | CO[C@H]1COC(=O)CCC[C@H](C)[C@H](OC)COC(=O)CC=C[C@@H]1C | 1.11 | -0.14 | 0.481 | -0.469 | -0.351 | -0.101 | -1.7 (inactive) | 0.226 | -0.982 | 0.285 (inactive)
